PI5P4Ka inh = qHTS for Inhibitors of phosphatidylinositol 5-phosphate 4-kinase (PI5P4K); Phosphatidylinositol 5-phosphate 4-kinase type-2 alpha (Homo sapiens), P48426; PI5P4Kalpha enzyme, ADP-Glo luminescence, 60 min; active compounds read low; max response, %; 330,000 compounds, 1.2% hits; active = max response of -50% or lower; inconclusive = between -30% and -50%; inactive = -30% or higher; note: value at the top dose of about 77 µM; % is set by controls: 0 for no effect and ±100 for the full control effect
Target sequence (P48426 whole entry, looked up): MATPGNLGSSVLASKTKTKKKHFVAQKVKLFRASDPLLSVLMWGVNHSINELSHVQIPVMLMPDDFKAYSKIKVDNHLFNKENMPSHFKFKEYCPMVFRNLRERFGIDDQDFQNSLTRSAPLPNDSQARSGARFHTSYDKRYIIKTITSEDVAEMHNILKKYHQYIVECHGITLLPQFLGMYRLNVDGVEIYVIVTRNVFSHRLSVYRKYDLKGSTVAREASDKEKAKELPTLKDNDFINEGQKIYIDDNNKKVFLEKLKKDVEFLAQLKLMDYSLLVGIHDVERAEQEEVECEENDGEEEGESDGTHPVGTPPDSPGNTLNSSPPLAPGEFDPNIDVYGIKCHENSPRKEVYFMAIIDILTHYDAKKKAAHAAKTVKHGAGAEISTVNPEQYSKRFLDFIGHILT
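Controls without substrate or without enzyme flank wells where PI5P4Kalpha converts substrate using 5 microM ATP (final). Incubation lasts 60 minutes at room temperature; ADP formed is read by ADP-Glo luminescence.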
WRN helicase inh-1 = qHTS for Inhibitors of WRN Helicase; WRN helicase unwinding, fluorescent forked duplex, kinetic; Potency, µM (doses to about 114 µM), for inactives: at the highest dose activity change, negative = inhibition, hits mostly inhibitors; 360,000 compounds, 0.46% hits; note: potency is the fitted concentration of half-maximal effect; % is set by controls: 0 for no effect and ±100 for the full control effect; nearly all actives have a fitted effect of over 55% in size
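Primary qHTS, 1536-well format. 20 nM WRN + compound, 15 min RT; start with 100 nM forked fluorophore/quencher duplex, 2 mM ATP (final); kinetic read ex 525/em 598 nm.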
USP2a inh = qHTS Assay for Inhibitors of Ubiquitin-specific Protease USP2a Using CHOP2 as the Reporter; 330,000 compounds, 0.01% hits; Potency, µM (doses to about 38.3 µM), inactives show at the top dose activity change, negative = inhibition, usual class: inhibitors; USP2 core, Ub-CHOP2 coupled fluorogenic reporter, 485/531; Ubiquitin carboxyl-terminal hydrolase 2 (Homo sapiens), O75604;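 note: potency is the fitted concentration of half-maximal effect; plate controls were DMSO wells for no effect and full inhibition by NEM control for full effect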
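Deubiquitinase activity read as fluorescence (485/531 nm) after Ub-CHOP2 cleavage activates the enterokinase reporter on its substrate; USP2 core 10nM, Ub-CHOP2 and substrate 25nM each, 30min compound preincubation then 60min RT; data normalized to NEM, curves fitted.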
USP1-UAF1 inh = Inhibitors of USP1/UAF1: Primary Screen; recombinant USP1/UAF1, Ub-Rhodamine cleavage fluorescence; Potency, µM (top dose mostly 57.1 µM), for the others: at the highest dose activity change, negative = inhibition, most hits filed as inhibitors; 390,000 compounds, 0.23% hits; AID 743255, 2014; note: potency is the fitted concentration of half-maximal effect; % is set by controls: 0 for no effect and ±100 for the full control effect; nearly all actives have a fitted effect of over 60% in size
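USP1/UAF1 complex at 1 nM was preincubated with compound for 15 min at room temperature, then Ub-Rho substrate (150nM final) was added. Fluorescence (480/540 nm) was read kinetically, 6 reads every 60 seconds.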
PLK1 PBD block = qHTS for Inhibitors of PLK1-PDB (polo-like kinase 1 - polo-box domain): Primary Screen | 360,000 compounds, 2.8% hits | Plk1 PBD binding of FITC phosphopeptide, fluorescence polarization | Potency, µM, for the others: max response, negative = inhibition, actives largely listed as inhibitors | AID 720504, 2013; note: potency is the fitted concentration of half-maximal effect; series mostly up to about 57 µM; % is set by controls: 0 for no effect and ±100 for the full control effect; nearly all actives have a fitted effect of over 65% in size
WRN helicase inh-2 = qHTS for Inhibitors of WRN Helicase: Confirmatory Assay for Cherry-picked Compounds | shares compounds with WRN helicase inh-1 | WRN helicase DNA unwinding, fluorescence kinetic | Potency, µM (series often up to 57.1 µM), for the others: at the highest dose activity, negative = inhibition, actives largely listed as inhibitors | 610 compounds, 63% hits; note: potency is the fitted concentration of half-maximal effect; nearly all actives have a fitted effect of over 65% in size
TO DNA binding = qHTS for Inhibitors of WRN Helicase: Thiazole Orange DNA Binding Counterscreen. Potency, µM (series often up to 57.1 µM), inactives show at the highest dose activity change, negative = inhibition, hits mostly inhibitors. 610 compounds, 10% hits. shares compounds with WRN helicase inh-1. thiazole orange DNA binding displacement, fluorescence. AID 720499, 2013;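 note: drop in dye fluorescence marks compound binding to DNA; potency is the fitted concentration of half-maximal effect; % is set by controls: 0 for no effect and ±100 for the full control effect; nearly all actives have a fitted effect of over 60% in size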
BLM counter = qHTS for Inhibitors of WRN Helicase: BLM Helicase Counterscreen for WRN Inhibitors. AID 720503, 2013. 610 compounds, 60% hits. shares compounds with WRN helicase inh-1. Recombinant BLM helicase DNA unwinding, red fluorescence. Potency, µM (titrated, usually from 57.1 µM), for the others: at the highest dose activity change, negative = inhibition, most hits filed as inhibitors; note: potency is the fitted concentration of half-maximal effect; nearly all actives have a fitted effect of over 60% in size
* marks the source's active call; other numbers are inactive results; u = inconclusive; x = no result given; ! = repeats disagree. Compounds with a hit are over-represented: about 3.3% of the library has one in this group of screens. Unless noted, calls come from the whole dose curve; as a rule, active = well fitted curve in the direction sought with a large enough effect; inconclusive = small, poorly fitted or top-dose-only effect, or another doubt; inactive = no such curve, though single readings can be large; an effect the other way counts as inactive or inconclusive.

SMILES	PI5P4Ka inh	WRN helicase inh-1	USP2a inh	USP1-UAF1 inh	PLK1 PBD block	WRN helicase inh-2	TO DNA binding	BLM counter
Cc1cccc(C(=O)N=c2c(C#N)cc3c(=O)n4cccc(C)c4nc3n2Cc2ccco2)c1	-93*	25µM*!	0%	u	-28%	24µM*	-29%	u
Cc1ccc(CCNC(=O)c2cn(C)c3ccc(S(=O)(=O)N4CCC(C)CC4)cc3c2=O)cc1	x	x	x	-22%	x	x	x	x
O=C(NCCCN1CCN(c2ccccc2)CC1)c1nnc(Cc2c(F)cccc2Cl)o1	x	x	x	-25%	x	x	x	x
Cc1ccc(S(=O)(=O)c2ccc([N+](=O)[O-])cn2)cc1	1	u	6%	-18%	u	-12%	-11%	-2%
Cc1ccc(-c2nc3ccccc3o2)cc1NC(=S)NC(=O)/C=C/c1ccco1	u	u	2%	-8%	-11%	x	x	x
Oc1ccc(/C=N/Nc2ncnc3c2ncn3Cc2ccccc2)cc1O	u	u	0%	-22%	-12%	7.6µM*	19µM*	2.4µM*
CCCN1CCN(c2ncc3c(n2)CCN(Cc2ccc(OC)c(OC)c2OC)C3)CC1	x	x	x	-16%	x	x	x	x
CC(=O)c1c(C)oc(C)c1CSCc1ccc(C(=O)O)o1	x	u	3%	-11%	u	9.6µM*	-4%	19µM*
Cc1ccc(CN(C)C(=O)CCc2nc3sc4c(c3c(=O)[nH]2)CCCC4)o1	u	u	1%	-1%	-22%	u	-19%	u
Cc1ccc(S(=O)(=O)Nc2cccc(C(=O)NCC(C)(C)N3CCOCC3)c2)cc1F	2	4%	3%	-20%	0%	x	x	x
CN(C)/C=C1\SC(=S)N(c2ccc(Br)cc2)C1=O	0	u	3%	u	-28%	24µM*	3%	22µM*
NC(=O)c1ccc(NC(=O)COC(=O)/C=C/c2ccc(Br)o2)cc1	-58*	32µM*	-2%	-9%	-24%	u	-11%	17µM*
CC1=NN(c2ccc(C(=O)O)cc2)C(=O)/C1=C\c1ccc(OC(=O)c2cccs2)cc1	15	5.3µM*	u	-25%	0.75µM*	17µM*	-7%	u
Cc1n[nH]c(=S)n(NC(=O)/C=C/C(=O)Nn2c(=S)[nH]nc(C)c2=O)c1=O	u	18µM*	1%	-5%	-22%	u	-15%	22µM*
CC(=O)c1ccc(N2CCN(C(=O)Nc3ccc(Cl)cc3)CC2)cc1	-9	-6%	0%	-1%	-3%	x	x	x
CCc1ccc(S(=O)(=O)c2nnn3c2nc(Nc2cccc(C)c2C)c2sccc23)cc1	x	x	x	-14%	x	x	x	x
CS(=O)(=O)N1CCN(CC(=O)NC2CCCCC2)CC1	-7	12%	2%	-5%	-10%	x	x	x
CCCCn1cc(S(=O)(=O)c2ccccc2)c(=O)c2cc(F)c(N3CCC(C)CC3)cc21	x	x	x	-5%	x	x	x	x
N#CNC(=O)c1ccc(-n2cccc2/C=C2\NC(=O)N(CC(=O)Nc3ccc(F)cc3)C2=O)cc1	x	x	x	x	x	6.1µM*	9.6µM*	3.8µM*
Cc1ccc(NC(=O)Cn2nc(C)c3nn(-c4ccc(Cl)cc4)c(C)c3c2=O)cc1C	x	x	x	-3%	x	x	x	x
CCC(C)NC(=O)c1cc2n(n1)CCCN(Cc1ccc(C)cc1)C2=O (stereo unspecified)	x	x	x	-2%	x	x	x	x
CN1CCN(c2ccc(Nc3c4ccccc4nc4ccccc34)cc2)CC1	x	x	x	x	x	6.1µM*	7.6µM*	24µM*
COc1ccc(OC)c(/C=N/Nc2nc(C)cc(=O)[nH]2)c1	4	89µM*	-2%	3%	-4%	-13%	-4%	-20%
CN(C)CCCNc1cc(N2CCN(C3CCCCC3)CC2)c2noc3c2c1C(=O)c1ccccc1-3	x	x	x	u	x	24µM*	213%	43µM*
COC(=O)c1ccccc1NC(=O)c1noc2c1CCC2	x	u	0%	5%	u	17µM*	-20%	4.8µM*
SMILES	PI5P4Ka inh	WRN helicase inh-1	USP2a inh	USP1-UAF1 inh	PLK1 PBD block	WRN helicase inh-2	TO DNA binding	BLM counter
CCCCNC(=O)c1nn2c(C(F)(F)F)cc(-c3ccc(OC)cc3)nc2c1Br	-12	u	0%	-4%	12µM*	x	x	x
O=C(O)c1ccccc1NS(=O)(=O)c1ccc(N/N=C/c2cccc(O)c2O)c([N+](=O)[O-])c1	u	20µM*	x	-24%	u	19µM*	27µM*	6.1µM*
Cc1ccc(Cl)cc1N1C(=O)N(Cc2ccc(C#N)cc2)c2ccccc2S1(=O)=O	x	x	x	-30%	x	x	x	x
COc1cc(/C=C2\SC(=Nc3cccnc3)NC2=O)cc(OC)c1OC	-89*	13µM*	6%	-21%	5%	-16%	-5%	-16%
Cc1cc(NS(=O)(=O)c2ccc(NC(NC(=O)C(C(F)(F)F)C(F)(F)F)(C(F)(F)F)C(F)(F)F)cc2)no1	u	u	-2%	-25%	6µM*	x	x	x
Cc1nn(-c2ccccc2)c2nc(-c3ccco3)cc(C(=O)O)c12	u	u	2%	u	u	u	-25%	-15%
O=C(NC1CC1)c1cc(-c2ccco2)nc2ccccc12	-101*	20µM*	7%	-8%	21µM*	6.1µM*	u	0.96µM*
Nc1c(C(=O)Nc2ccccc2Cl)nnn1Cc1cccc(Cl)c1	x	x	x	-8%	x	x	x	x
COc1ccc(Cl)cc1Nc1cc(C)nc2nc(-c3ccccc3C)nn12	x	x	x	-18%	x	x	x	x
O=S(=O)(Nc1cc(Sc2ncn[nH]2)c(O)c2ccccc12)c1ccccc1	-90*	35µM*	4%	2.2µM*	2.1µM*	u	-16%	u
COc1ccc(OCc2ccc(-c3nc(C#N)c(N4CCC(C)CC4)o3)o2)cc1	x	x	x	-14%	x	x	x	x

From PubChem
